From PubChem BioAssay (NCI) come the findings set out here.

“And” between values parts separate entries of the source, which are not always exact repeats. Equal values may be shown once. The panel holds about 79,000 compounds, 15% with a hit somewhere; the sample as a whole holds those more often. Unmarked numbers belong to inactive results. The source made the active and inactive calls. Rule as the data show it: active = growth inhibition above about 70%; inactive = the rest.

Experiment [1] can be described thus: NCI Yeast Anticancer Drug Screen. Data for the rad50 strain (AID 155).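 Also: 0% = growth of vehicle-only cultures of the same strain.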 The note with it: S. cerevisiae rad50 strain growth inhibition; at 50.0 µM; stronger effect = higher value. In outline:
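Compounds were tested on a yeast strain with an engineered DNA damage repair alteration; the reported value is growth inhibition normalised to vehicle treatment.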

Experiment [2] can be described thus: NCI Yeast Anticancer Drug Screen. Data for the mec2-1 strain (AID 157). As to conditions: S. cerevisiae mec2-1 strain, at 50.0 µM, stronger effect = higher value. In outline:
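Test agents were screened against the mec2-1 yeast strain, with defined DNA repair or cell cycle alteration. Growth was scored as inhibition against vehicle-only controls.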

A short description of experiment [3]: NCI Yeast Anticancer Drug Screen. Data for the sgs1 mgt1 strain (AID 161).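 Also: 0% = growth of cultures given vehicle only.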 As to conditions: S. cerevisiae sgs1 mgt1 strain, at 50.0 µM, stronger effect = higher value. Summed up:
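Inhibition of yeast growth, normalised to vehicle-treated controls, is reported for a strain bearing genetic alterations in DNA damage repair.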

A short description of experiment [4]: NCI Yeast Anticancer Drug Screen. Data for the cln2 rad14 strain (AID 165).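 Also: 0% = growth equal to vehicle treated cultures.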 As to conditions: S. cerevisiae cln2 rad14 strain, at 50.0 µM, stronger effect = higher value. In outline: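 Growth of compound-exposed yeast (cln2 rad14 genotype) measured and expressed as inhibition relative to vehicle.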
Experiment [5] in a line: NCI Yeast Anticancer Drug Screen. Data for the bub3 strain (AID 167). The note with it: S. cerevisiae bub3 mutant strain, at 50.0 µM, stronger effect = higher value. In outline: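 Growth of a checkpoint-deficient yeast mutant is measured after compound exposure. Values represent inhibition relative to vehicle.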
The nature of experiment [6]: NCI Yeast Anticancer Drug Screen. Data for the mlh1 rad18 strain (AID 175). As to conditions: S. cerevisiae mlh1 rad18 strain growth inhibition; at 50.0 µM; stronger effect = higher value. Summed up: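 In this whole-cell yeast screen, a strain with altered DNA damage repair is challenged with compound, and its growth is measured against matched vehicle-treated controls.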

As to `CC(C)(C)N1OC1C(Cl)(Cl)Cl` (centres undefined), the growth inhibition in experiment [1] is -20.6%; in experiment [2], -9.55%; in experiment [3] it was -23%; in experiment [4], -18.3%; in experiment [5], -4.95%; in experiment [6], 10.4%.

Regarding `c1ccc([As]2[As](c3ccccc3)[As](c3ccccc3)[As]2c2ccccc2)cc1` (centres undefined), the growth inhibition in experiment [1] is 99.5% (active); in experiment [2] it was 99.8% (active); in experiment [3], 99.8% (active); in experiment [4], 98.1% (active); in experiment [5] it was 99.2% (active); in experiment [6], 99.5% (active).

As to `CCN(CC)C(=O)N1CN(c2ccccc2)C2(CCN(CCCSc3ccc(F)cc3)CC2)C1=O`, the growth inhibition in experiment [1] was 13.5%; in experiment [2] it was 0.65%; in experiment [3] it was 15.8%; in experiment [4] it was 12.4%; in experiment [5] it was 48.4%; in experiment [6] it was 20.6%.

On to `CC12CCC(O)CC1CCC1C2CCC2(C)C(c3ccc(=O)oc3)CC3OC312` (centres undefined), for which the growth inhibition in experiment [1] was 35.5%; in experiment [2] it was 31.5%; in experiment [3], 66.5%; in experiment [4], 48.5%; in experiment [5] it was 48.6%; in experiment [6], 60.9%.

`Cc1ccccc1N`: the growth inhibition is 4.1% in experiment [1]; -14.4% in experiment [2]; -1.15% in experiment [3]; -1.7% in experiment [4]; -1.55% in experiment [5]; 4.4% in experiment [6].

For the molecule `Cc1cc(C)n(SC(Cl)(Cl)Cl)n1`, the growth inhibition is -12.3% in experiment [1]; 28.3% in experiment [2]; -15.3% in experiment [3]; -4.6% in experiment [4]; 7.45% in experiment [5]; -13.7% in experiment [6].

On to `CN1CCCC(OC(=O)C(c2ccccc2)C2(O)CCCC2)C1` (centres undefined), for which the growth inhibition in experiment [1] is 30.6%; in experiment [2] it was -9.55%; in experiment [3], 27.1%; in experiment [4], -27.9%; in experiment [5] it was -1.85%; in experiment [6] it was 16.8%.

As for `COC1OC2COc3ccccc3OC2C(N=C(N)N[N+](=O)[O-])C1OS` (centres undefined), the growth inhibition in experiment [1] is -0.8%; in experiment [2], -7.55%; in experiment [3] it was 2.15%; in experiment [4], -24.7%; in experiment [5], -3.15%; in experiment [6], 11.3%.

Regarding `COc1cc([C@@H]2c3cc4c(c(O)c3C[C@H]3COC(=O)[C@@H]32)OCO4)cc(OC)c1OC`, the growth inhibition in experiment [1] is -5.65% and 13.2%; in experiment [2] it was 9.3% and 7.85%; in experiment [3] it was 2.65% and 2.95%; in experiment [4], 0.1% and 15.8%; in experiment [5], 15.4% and 23.4%; in experiment [6], 28.2% and 30.5%.

On to `CC(C)OP(=O)(OC(C)C)C(=O)Nc1cc(Cl)ccc1Cl`, for which the growth inhibition was -23.5% in experiment [1]; 14.6% in experiment [2]; -6.35% in experiment [3]; -31% in experiment [4]; 15% in experiment [5]; -0.15% in experiment [6].

As to `Cc1c(OCC(=O)N/N=C/c2ccc(N(CCCl)CCCl)cc2)ccc2c(=O)c3ccccc3oc12`, the growth inhibition was -1.95% in experiment [1]; -10.3% in experiment [2]; -3.15% in experiment [3]; -15.5% in experiment [4]; 13.8% in experiment [5]; -8.35% in experiment [6].

As for `ClCCCCl`, the growth inhibition in experiment [1] is 13.2%; in experiment [2], -15.8%; in experiment [3], -3.85%; in experiment [4], -7.4%; in experiment [5], 4.9%; in experiment [6], -27.6%.

For the molecule `c1ccc(CN2CCNCC2)cc1`, the growth inhibition in experiment [1] was -8.35%; in experiment [2], -14.4%; in experiment [3] it was 1.9%; in experiment [4], -14.1%; in experiment [5] it was 4.9%; in experiment [6] it was -9.7%.

On to `CC(=O)[CH-]C(C)=O.CC(=O)[CH-]C(C)=O.CC(=O)[CH-]C(C)=O.[Ga+3]`, for which the growth inhibition was 28.6% in experiment [1]; 13.9% in experiment [2]; 15.3% in experiment [3]; 42.6% in experiment [4]; 31.1% in experiment [5]; 18.6% in experiment [6].

Take `O=S(=O)(c1ccccc1)N1C2CCCC21` (centres undefined): the growth inhibition in experiment [1] is 14.1%; in experiment [2] it was 2.55%; in experiment [3] it was 7.05%; in experiment [4], -2.75%; in experiment [5], 7.5%; in experiment [6] it was -21.5%.

With `CN1CCc2c([nH]c3ccccc23)C1`, the growth inhibition was 18.4% in experiment [1]; -7.3% in experiment [2]; 20.6% in experiment [3]; 17.2% in experiment [4]; 1.2% in experiment [5]; -45.1% in experiment [6].

Regarding `COc1cc[c]([Pb]([c]2ccc(Cl)cc2)([c]2ccc(Cl)cc2)[c]2ccc(OC)cc2)cc1`, the growth inhibition was -13.4% in experiment [1]; -8.95% in experiment [2]; -1.1% in experiment [3]; -25.7% in experiment [4]; -4.25% in experiment [5]; 16.2% in experiment [6].

On to `N#Cc1ccc(CCl)cc1`, for which the growth inhibition in experiment [1] was 39.1%; in experiment [2], 7.55%; in experiment [3], 7.45%; in experiment [4], -6.05%; in experiment [5] it was 2.95%; in experiment [6] it was 41.7%.

Take `N.O=S(=O)(O)O.[Al]`: the growth inhibition is 6.55% in experiment [1]; 7.45% in experiment [2]; 4.85% in experiment [3]; -3.8% in experiment [4]; -5.1% in experiment [5]; -2.4% in experiment [6].
